Assay [1] is described as follows: inhibitors of TNFa-induced NFkB p65 translocation, primary screen, imaging, HUVEC, MLSMR starter and 10KST1 sets (AID 438;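 active means inhibition above 20% together with a positive visual image hit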;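 further: compound added about 3h40 before a 20 min TNFalpha stimulation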;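 on inhibition: signal is the nuclear over cytoplasmic p65 intensity ratio per well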). To be noted: HUVEC TNFa-induced p65 nuclear translocation; cell count: measured here: nuclei count (cytotoxicity indicator), at 2.08 µM; inhibition: at 2 µM, stronger effect = higher value, 0% TNFa-plus-vehicle, 100% no-TNFa wells.
Assay [2] is described as follows: inhibitors of mutant huntingtin aggregation, primary screen, imaging, exon1htt(103Q)mCFP cells, high-content imaging (AID 483;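 active means visual image review flags a hit and inhibition of aggregation exceeds 20%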;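 further: compound exposure lasted 3 days before fixation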;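 on nuclei count: percent of the per-plate median nuclei count of sample wells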). To be noted: exon1htt(103Q)mCFP cell line, aggregate imaging, at 2 µM; inhibition of aggregation: stronger effect = higher value; nuclei count: measured here: cell count, toxicity.
Assay [3] can be described thus: inhibitors of E-selectin induction by TNFa, primary screen, imaging, HUVEC, immunofluorescence, MLSMR starter and 10KST1 sets (AID 487;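 active means visually confirmed hit in the image check and inhibition above 20%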;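 on inhibition: signal is fraction of cell area covered by stained E-selectin grains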;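 on nuclei count: 100% = median nuclei count of all wells on the same plate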). The note with it: HUVEC TNFalpha-induced E-selectin immunofluorescence imaging, at 2 µM; inhibition: stronger effect = higher value; nuclei count: measured here: cell number, toxicity.
The target in assay [4] is Voltage-gated potassium channel subunit beta-2 (Rattus norvegicus) (UniProt P62483). Description: KvBeta enzyme negative modulators, primary screen, biochemical, NADPH fluorescence (AID 622;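 active means fluorescence slope higher than the sample average by over 3 SD, cut at about -0.22 in these data, passing the limit was not always enough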;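 further: slope of raw intensity against log time taken from 70 to 1610 s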). To be noted: recombinant KvBeta, 4-cyanobenzaldehyde reduction, at 10 µM, stronger effect = higher value.
The target is the same in assay [5]. The experiment in a line: KvBeta positive modulators, primary screen, biochemical, NADPH fluorescence (AID 623).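 Further: fluorescence intensity change per second fitted from 20 to 320 s.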 To be noted: Recombinant KvBeta, NADPH fluorescence decrease slope, 10 min; at 10 µM; stronger effect = lower value.
For assay [6], the target named is Alpha-2C adrenergic receptor (Homo sapiens) (UniProt P18825). Description: modulators of alpha2C/GIRK thallium flux, primary screen, cell-based, HEK293 alpha2C/GIRK1/2 (AID 624;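 active means fluorescence slope after compound addition differing from the mean of all screened samples at 99.7% confidence, in either direction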;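 further: slope of fluorescence ratio to pre-addition baseline per second over 15 to 24 s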). The note with it: thallium flux BTC fluorescence, at 10 µM, actives lie on both sides.
Assay [7] is described as follows: inhibitors of Sendai virus-induced IRF3 signaling, primary screen, TLR/RLR signaling modifier project, cell-based, Sendai virus stimulus, luciferase, 10K MLSCN set (AID 602276;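 active means inhibition at or above 50% at 10 µM; inactive means inhibition below 50%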;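 further: firefly luciferase from ISG56 promoter only with Renilla not read in this screen; 0% = Sendai virus plus DMSO and 100% = medium plus DMSO without virus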). To be noted: HEK293 RL24 IRF3 luciferase reporter, at 10 µM, stronger effect = higher value. (Reporter assays use an easily measured gene product as a stand-in for the process of interest.)
Assay [8] can be described thus: inhibitors of poly I:C-induced TLR3 signaling, primary screen, cell-based, poly I:C stimulus, luciferase, 10K MLSCN set (AID 602277;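 active means inhibition of the reporter signal at or above 50%; inactive means inhibition below 50%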). The note with it: HEK293-TLR3 RL24 IRF3 luciferase reporter, at 10 µM, stronger effect = higher value.

Calls of active or inactive are those of the source.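 How the source made its calls, unless noted: active means NADPH fluorescence slope more negative than the mean of all samples by about 3 SD, 99.7% confidence; inactive means the rest.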

Voltage-gated potassium channel subunit beta-2 (Rattus norvegicus), sequence (P62483 whole entry, looked up): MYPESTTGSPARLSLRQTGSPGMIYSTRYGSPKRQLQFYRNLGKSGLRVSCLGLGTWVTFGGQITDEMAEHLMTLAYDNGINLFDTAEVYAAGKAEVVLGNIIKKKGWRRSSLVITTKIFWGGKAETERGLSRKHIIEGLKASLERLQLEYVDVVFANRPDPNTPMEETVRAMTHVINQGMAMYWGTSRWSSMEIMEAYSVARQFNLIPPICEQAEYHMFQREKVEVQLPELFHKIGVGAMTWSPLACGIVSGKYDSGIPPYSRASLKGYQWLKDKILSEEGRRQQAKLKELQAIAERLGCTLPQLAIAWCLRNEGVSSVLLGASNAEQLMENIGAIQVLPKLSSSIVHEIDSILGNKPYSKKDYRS
Alpha-2C adrenergic receptor (Homo sapiens), sequence (P18825 whole entry, looked up): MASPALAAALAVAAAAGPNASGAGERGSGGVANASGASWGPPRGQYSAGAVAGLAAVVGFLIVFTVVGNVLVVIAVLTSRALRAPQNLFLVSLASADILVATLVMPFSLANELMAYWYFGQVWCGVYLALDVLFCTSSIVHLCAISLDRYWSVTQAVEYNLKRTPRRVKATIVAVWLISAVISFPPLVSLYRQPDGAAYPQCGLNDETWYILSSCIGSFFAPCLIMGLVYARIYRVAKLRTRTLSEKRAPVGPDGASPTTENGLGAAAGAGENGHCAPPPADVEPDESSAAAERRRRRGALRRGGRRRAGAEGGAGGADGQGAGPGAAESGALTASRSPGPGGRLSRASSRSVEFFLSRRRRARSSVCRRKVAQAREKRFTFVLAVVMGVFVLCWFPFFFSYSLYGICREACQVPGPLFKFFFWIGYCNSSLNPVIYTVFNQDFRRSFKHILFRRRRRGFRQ

What is called inhibition is the relative decrease from the control value, in per cent. On to `CCOC(=O)C(NC(=O)CC)(Nc1ccc(S(=O)(=O)Nc2onc(C)c2C)cc1)C(F)(F)F` (centres undefined), for which the cell count in assay [1] was 320. Besides, the inhibition is 3.4% (inactive) in assay [1], -27.3% (inactive) in assay [3], 11.3% (inactive) in assay [7] and 14.1% (inactive) in assay [8]. In assay [2], the inhibition of aggregation was 0.6% (inactive). For the same molecule, the nuclei count in assay [2] came out at 95%; in assay [3], 104%. Also, the fluorescence slope in assay [4] was -0.61 (inactive). Moreover, the NADPH fluorescence slope in assay [5] was -1.1e-05 (inactive). The slope in assay [6] was 0.00634 (inactive).
For the molecule `COc1cc(N=c2ssnc2Cl)cc(OC)c1`, the cell count in assay [1] was 148. Also, the inhibition in assay [1] was -7.4% (inactive); in assay [3] it was 4.2% (inactive); in assay [7], -6.83% (inactive); in assay [8] it was 8.97% (inactive). In assay [2], the inhibition of aggregation was 0.8% (inactive). Besides, the nuclei count was 74.7% in assay [2] and 82.2% in assay [3]. For the same molecule, in assay [4], the fluorescence slope was -0.557 (inactive). Besides, in assay [5], the NADPH fluorescence slope was -8.9e-05 (inactive). Further, the slope in assay [6] was 0.0056 (inactive).
Regarding `CC(C)N(Cc1nc(-c2ccccc2)no1)C(=O)CCCN1C(=O)c2ccccc2C1=O`, in assay [1], the cell count worked out at 475. Also, the inhibition in assay [1] was -9.3% (inactive); in assay [3], -78.3% (inactive); in assay [7] it was 4.76% (inactive); in assay [8], 3.27% (inactive). Further, in assay [2], the inhibition of aggregation was -7.3% (inactive). In addition, the nuclei count in assay [2] is 112%; in assay [3] it was 158%. For the same molecule, the fluorescence slope in assay [4] is -0.53 (inactive). In assay [5], the NADPH fluorescence slope was -8.9e-06 (inactive). In assay [6], the slope was 0.00616 (inactive).
Turning to `O=C(Nc1cc(C(F)(F)F)ccc1Cl)C1CCN(c2nnc(-n3cccc3)s2)CC1`, in assay [1], the cell count came out at 329. The inhibition is -2.9% (inactive) in assay [1], -114% (inactive) in assay [3], 17.2% (inactive) in assay [7] and 9.28% (inactive) in assay [8]. Further, in assay [2], the inhibition of aggregation is 6.1% (inactive). Further, the figures for the nuclei count in assay [2] and in assay [3] were 84.2% and 126%, respectively. Also, the fluorescence slope in assay [4] was -0.39 (inactive). In assay [5], the NADPH fluorescence slope is -5.6e-05 (inactive). In addition, the slope in assay [6] was 0.00662 (inactive).
As to `CCOC(=O)c1ccccc1NC(=O)c1c(O)c2ccccc2n(CC)c1=O`, in assay [1], the cell count came to 649. In addition, the inhibition in assay [1] was -12.8% (inactive); in assay [3] it was 20.2% (inactive); in assay [7], -2.85% (inactive); in assay [8] it was 9.26% (inactive). Also, the inhibition of aggregation in assay [2] was -35.3% (inactive). Further, the nuclei count in assay [2] was determined as 101%; in assay [3], 120%. Besides, the fluorescence slope in assay [4] is -0.489 (inactive). In addition, the NADPH fluorescence slope in assay [5] is -0.000195 (inactive). Moreover, the slope in assay [6] is 0.00747 (inactive).
On to `COc1ccc(C2(C(=O)Nc3c(C)n(C)n(-c4ccccc4)c3=O)CCCC2)cc1OC`, for which the cell count in assay [1] stood at 712. In addition, the inhibition in assay [1] was 1.6% (inactive); in assay [3], -52.3% (inactive); in assay [7] it was 13.1% (inactive); in assay [8], 14.9% (inactive). For the same molecule, the inhibition of aggregation in assay [2] was -9.8% (inactive). Moreover, the nuclei count in assay [2] is 76.1%; in assay [3], 104%. Further, in assay [4], the fluorescence slope is -0.427 (inactive). For the same molecule, the NADPH fluorescence slope in assay [5] is 2.3e-05 (inactive). Besides, in assay [6], the slope is 0.00772 (inactive).
In the case of `O=C(Oc1ccc(Cl)cc1N1C(=O)CCC1=O)c1ccco1`, in assay [1], the cell count was found to be 331. In addition, the inhibition in assay [1] is -4.2% (inactive); in assay [3], -182% (inactive); in assay [7], 7.34% (inactive); in assay [8] it was 31.5% (inactive). Besides, the inhibition of aggregation in assay [2] is -31.4% (inactive). The results for the nuclei count in assay [2] and in assay [3] were 114% and 134%, respectively. Moreover, the fluorescence slope in assay [4] is -0.463 (inactive). Besides, the NADPH fluorescence slope in assay [5] was -1.4e-05 (inactive). The slope in assay [6] is 0.00607 (inactive).
On to `Cc1onc(-c2ccccc2)c1C(=O)N1CCN(C(=O)c2ccco2)CC1`, for which the cell count in assay [1] is 601. For the same molecule, the inhibition is 2.2% (inactive) in assay [1], -20.4% (inactive) in assay [3], 14.1% (inactive) in assay [7] and 20.5% (inactive) in assay [8]. Also, the inhibition of aggregation in assay [2] was -0.2% (inactive). The nuclei count in assay [2] amounted to 111%; in assay [3] it was 93.8%. In assay [4], the fluorescence slope is -0.5 (inactive). The NADPH fluorescence slope in assay [5] was -4.3e-05 (inactive). Besides, in assay [6], the slope was 0.00556 (inactive).
Take `CS(=O)(=O)N1CCCC(C(=O)NCCCN2CCc3ccccc3C2)C1` (centres undefined): the cell count in assay [1] is 228. Moreover, the inhibition in assay [1] is 3.4% (inactive); in assay [3], 35.8% (inactive); in assay [7], -8.77% (inactive); in assay [8], 5.97% (inactive). In assay [2], the inhibition of aggregation is 10.5% (inactive). The nuclei count in assay [2] was determined as 83.5%; in assay [3], 83.4%. Also, in assay [4], the fluorescence slope is -0.54 (inactive). For the same molecule, the NADPH fluorescence slope in assay [5] was -1.5e-05 (inactive). Besides, the slope in assay [6] is 0.00591 (inactive).
Regarding `CN1CCN(S(=O)(=O)c2ccc(NC(=O)Nc3cccc(Cl)c3)cc2)CC1`, the cell count in assay [1] is 468. Moreover, the inhibition in assay [1] is 0.3% (inactive); in assay [3] it was 36.5% (inactive); in assay [7], -1.37% (inactive); in assay [8], -11.1% (inactive). Also, in assay [2], the inhibition of aggregation was -4.4% (inactive). Besides, the nuclei count in assay [2] is 91.8%; in assay [3] it was 114%. In addition, the fluorescence slope in assay [4] is -0.614 (inactive). For the same molecule, the NADPH fluorescence slope in assay [5] was -3e-05 (inactive). Further, in assay [6], the slope is 0.00476 (inactive).
With `O=C(NCc1ccco1)c1c2c(nc3ccccc13)CCC2`, the cell count in assay [1] amounted to 301. Also, the inhibition in assay [1] was -1.7% (inactive); in assay [3], -7.8% (inactive); in assay [7], 5.99% (inactive); in assay [8], 7.89% (inactive). For the same molecule, in assay [2], the inhibition of aggregation was 11.3% (inactive). Also, the nuclei count in assay [2] came to 87.3%; in assay [3], 83.7%. In assay [4], the fluorescence slope is -0.494 (inactive). Also, the NADPH fluorescence slope in assay [5] is -5.2e-05 (inactive). In assay [6], the slope was 0.00639 (inactive).
`CC(C)C(=O)Nc1ccc(-c2nc3cccnc3o2)cc1`: the cell count in assay [1] was determined as 413. The inhibition in assay [1] is 6.7% (inactive); in assay [3], 23.3% (inactive); in assay [7] it was -33.7% (inactive); in assay [8], -147% (inactive). For the same molecule, the inhibition of aggregation in assay [2] is 12.8% (inactive). Moreover, the figures for the nuclei count in assay [2] and in assay [3] were 109% and 107%, respectively. Also, the fluorescence slope in assay [4] was -0.262 (inactive). In addition, in assay [5], the NADPH fluorescence slope was 4.8e-06 (inactive). Besides, in assay [6], the slope was 0.0065 (inactive).
As for `CC1CCN(S(=O)(=O)c2ccc3[nH]c(=O)cc(C(=O)O)c3c2)CC1`, the cell count in assay [1] was found to be 323. Also, the inhibition in assay [1] was -20.8% (inactive); in assay [3], -20% (inactive); in assay [7], -2.34% (inactive); in assay [8] it was 13% (inactive). The inhibition of aggregation in assay [2] is 8.5% (inactive). The results for the nuclei count in assay [2] and in assay [3] were 129% and 104%, respectively. Further, in assay [4], the fluorescence slope is -0.463 (inactive). The NADPH fluorescence slope in assay [5] is -0.000161 (inactive). Besides, the slope in assay [6] was 0.00662 (inactive).
As to `Cc1ccc(C2CC(c3ccc(C)cc3)n3nc(N)nc3N2)cc1` (centres undefined), in assay [1], the cell count was 871. Also, the inhibition in assay [1] was 2.8% (inactive); in assay [3], -71.7% (inactive); in assay [7] it was -11.6% (inactive); in assay [8], 0.814% (inactive). The inhibition of aggregation in assay [2] was 15.1% (inactive). Besides, the nuclei count in assay [2] amounted to 95.1%; in assay [3], 116%. For the same molecule, in assay [4], the fluorescence slope is -0.613 (inactive). In addition, in assay [5], the NADPH fluorescence slope was -1.7e-05 (inactive). Further, the slope in assay [6] is 0.00808 (inactive).
